According to PubChem BioAssay AID504652 (National Center for Advancing Translational Sciences (NCATS), 2011):
About 11,000 (3.1%) of roughly 360,000 compounds were called active. The sample holds actives, similar compounds and a random draw of the others, so the mix is not that of the screen. A number with no mark means an inactive call. Rule as the data show it: active = activity change below about -30%; inactive = the rest.

Biological target: D(1A) dopamine receptor (Homo sapiens) (UniProt P21728)
Sequence (P21728 whole entry, looked up): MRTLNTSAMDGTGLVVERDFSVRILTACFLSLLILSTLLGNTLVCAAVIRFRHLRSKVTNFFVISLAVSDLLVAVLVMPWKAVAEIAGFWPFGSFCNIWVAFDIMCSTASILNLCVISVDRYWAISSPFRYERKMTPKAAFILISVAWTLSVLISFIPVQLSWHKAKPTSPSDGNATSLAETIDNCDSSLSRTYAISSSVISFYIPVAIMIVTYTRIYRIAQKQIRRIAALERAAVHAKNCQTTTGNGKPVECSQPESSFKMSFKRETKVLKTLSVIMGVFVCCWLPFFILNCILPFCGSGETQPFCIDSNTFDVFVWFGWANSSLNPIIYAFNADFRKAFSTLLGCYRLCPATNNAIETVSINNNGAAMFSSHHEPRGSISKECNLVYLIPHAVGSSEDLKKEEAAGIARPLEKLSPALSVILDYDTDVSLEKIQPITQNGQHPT
Assay: Antagonist of Human D 1 Dopamine Receptor: qHTS
Conditions: HEK293 TREx D1 cells, calcium flux, dopamine EC80; at 10 µM; hits give low values
In short: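 Tetracycline-induced HEK293 T-REx cells with force-coupled D1 receptor were loaded with a no-wash calcium dye. Compound was added after a 10 s baseline and read kinetically for 180 s; EC80 dopamine was then added and calcium flux followed another 180 s.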
% is scaled to controls: 0 for no effect and ±100 for the full control effect.

SMILES	activity change, negative = inhibition
O=C(CNC(=O)c1ccc2ccccc2c1)Nc1ncccc1O	-39.8% (active)
COc1ccc(C(=O)c2oc3ccccc3c2NC(=O)COc2cccc(C)c2)cc1	-10.1%
CCOC(=O)c1c(N)n(-c2cccc(C)c2C)c2nc3ccccc3nc12	-1.89%
N#CC1(NC(=O)COC(=O)CCN=C2NS(=O)(=O)c3ccccc32)CCCCC1	-2.93%
Cc1ccc(CNC(=O)CSC2=Nc3ccccc3C3=NC(C)C(=O)N23)cc1 (stereo not given)	-1.57%
CCOc1ccc(CN(C)C(=O)c2ccc(=O)[nH]c2)cc1	10.3%
COc1cc(NC(=O)c2nn(-c3ccc(C)cc3)c(=O)c3c2c2ccccc2n3C)cc(OC)c1OC	-20.1%
O=C1C(F)N([S+](=O)([O-])c2ccc3c(c2)OCCO3)CCN1[S+](=O)([O-])c1c(F)cccc1F (stereo not given)	-5.38%
Nc1nc(COC(=O)CCC(=O)c2ccc(Cl)cc2)nc(Nc2ccccc2)n1	-34.3% (active)
CCOc1ccc(N(CC(=O)NC2CCCCCC2)S(=O)(=O)c2c(C)[nH]c(=O)[nH]c2=O)cc1	7.77%
O=C(CSc1n[nH]c(-c2cccnc2)n1)Nc1ccc(Cl)cc1	24.7%
Cc1cccc(C)c1NC(=O)c1ccc(CN2CCc3ccccc3C2)cc1	-14.8%
CCCc1cc(C(=O)Nc2ccc(C(=O)OC)cc2)cs1	-31.2% (active)
Cc1ccc2nc(SCC(=O)NC3CCCC3)[nH]c2c1	1.64%
O=c1cc(CCl)nc2scc(-c3ccccc3)n12	-12.4%
Cc1cc(/C=C(/C#N)C(=O)Nc2ccc(Cl)cc2)c(C)n1-c1cccnc1	-14.3%
CCOc1cc(-c2noc(CCCC(=O)NC3CCCCC3)n2)ccc1OC	-2.32%
COc1cccc(C2/C(=C(/O)c3ccncc3)C(=O)C(=O)N2CCCN(C)C)c1 (stereo not given)	-21.5%
CCOC(=O)CSc1nnc(NC(=O)c2cccc(S(=O)(=O)N3CCCC3)c2)s1	-6.95%
CC(=O)NC1=NN(C(C)=O)C(C)(CCS(=O)(=O)c2ccc(Cl)c(Cl)c2)S1 (stereo not given)	-39.7% (active)
COc1cc(OC)c(-n2cc(-c3ccc(Cl)cc3)[nH]c2=O)cc1Cl	-36.2% (active)
Cc1nn(C)cc1CNC(=O)Nc1ccc(Cl)cc1	5.45%

SMILES	activity change, negative = inhibition
COc1ccc(S(=O)(=O)c2c(Nc3cccc(Cl)c3)sc(C(=O)c3ccccc3)c2N)cc1	-73.9% (active)
CCCCN(C)CCCNC(=O)CN1N=C(c2ccc(OC)cc2)CCC1=O	3.24%
Cn1c(=O)c2c(SCC(=O)N3CCc4ccccc43)nc(-c3ccc(Cl)cc3)nc2n(C)c1=O	-4.79%
COc1cc(C(=S)N2CCOCC2)cc(OC)c1OC(=O)c1ccc([N+](=O)[O-])cc1[N+](=O)[O-]	-16.4%
Cc1cc2c(s1)c1cnn(Cc3c(F)cccc3Cl)c(=O)c1n2C	15.1%
O=C(CCCCn1c(=O)c2ccccc2n(CC(=O)Nc2cccc(C(F)(F)F)c2)c1=O)NCc1ccc2c(c1)OCO2	3.4%
Cc1cc(C(=O)N/N=C/c2ccc(O)c([N+](=O)[O-])c2)c(C)n1-c1ccc(F)cc1	-30% (active)
COc1ccc(C)cc1S(=O)(=O)NC1CCCCC1	2.79%
CCCCCn1c(=O)[nH]c2cc(C(=O)Nc3cc(C)cc(C)c3)ccc2c1=O	-6.59%
Cc1ccc(-c2cnc(C3CC3)o2)cc1S(=O)(=O)Nc1cccc(C)c1C	9.76%
CCC1CCCCN1S(=O)(=O)c1ccc(NC(=O)c2cc(=O)c3ccccc3o2)cc1 (stereo not given)	-15.6%
Cc1cccc(NC(=S)NCCc2ccc(Cl)cc2)c1C	-8.27%
COC(=O)C1(C)NC(c2ccc(C)cc2)C2C(=O)N(c3ccc(F)cc3)C(=O)C21 (stereo not given)	-8.61%
O=S(=O)(c1ccc(Br)cc1)N1CCC(c2nc3ccccc3[nH]2)CC1	-31.8% (active)
CCN(CC)S(=O)(=O)c1ccc(NC(=O)c2cnc(C)cn2)cc1	5.26%
CCOC(=O)c1c(NC(=O)C(C)Sc2c[nH]c3ccccc23)sc2c1CCC2 (stereo not given)	4.04%
O=c1cc(COc2cccc(C(F)(F)F)c2)nc2sc3c(n12)CCCC3	-4.09%
CCOC(=O)CSc1nnc(NC(=O)c2cccc(S(=O)(=O)N3CCCCC3)c2)s1	-31.1% (active)
COc1ccccc1-n1c(C)nc2cc(C(=O)NCc3ccc4c(c3)OCO4)ccc21	-36.2% (active)
COc1ccc(-c2nc3nc(C)cc(C)n3c2Nc2c(C)cccc2C)cc1	4.35%
COc1ccc(N2CCN(C(=O)CCSCc3ccccc3F)CC2)cc1	-20.6%
Cc1ccc(C)c(S(=O)(=O)n2nc(C)c(S(=O)(=O)N3CCC(C)CC3)c2C)c1	6.24%

SMILES	activity change, negative = inhibition
COc1ccccc1Cc1nc2ccccc2nc1SCC(=O)N1CCCc2ccccc21	-2.97%
CC(C)NC(=O)C1CCC(Cn2c(=O)c3sccc3n(Cc3ccc(F)cc3)c2=O)CC1 (stereo not given)	0.886%
Cc1cc(C)c(NC(=O)Cn2c(SCC(=O)NCc3ccccc3)nc3ccccc32)c(C)c1	2.9%
CCOC(=O)C1CCCN(S(=O)(=O)c2cc(-c3cc(C)no3)ccc2OC)C1 (stereo not given)	-12.1%
Cc1cccc(NC(=O)Cn2c(=O)n(Cc3ccccc3)c(=O)c3c(C)c(C)sc32)c1	-0.708%
Cc1cccc(CSc2nc3c(c(=O)n2C)SCC3)c1	-31.4% (active)
CCOc1cccc(NC(=O)c2ccc(F)c(S(=O)(=O)N(CC)c3cccc(C)c3)c2)c1	16.1%
Cc1ccccc1C(=O)N1CCN(c2ccc(NC(=O)c3cccs3)cc2)CC1	-61.2% (active)
CC(=O)N1CCCc2cc(S(=O)(=O)N3CCC(C(=O)NC4CCCCC4)CC3)ccc21	0.0767%
COc1ccc(NC(=O)c2cnc(Nc3ccc(C)c(Cl)c3)c3ccccc23)cc1OC	0.261%
CCOc1cc(C2C(C(=O)OC)=CN(C3CCCC3)C=C2C(=O)OC)cc(Br)c1O	-30.9% (active)
Cc1cccc(NC(=O)Cn2c(=O)n(CCC(C)C)c(=O)c3cccnc32)c1	38.2%
CCCOc1ccc(-c2cccc(NS(=O)(=O)c3ccccc3)c2)nn1	-24.2%
Cn1c(=O)c(C(=O)O)nn(-c2ccccc2)c1=O	-4.78%
COC(=O)c1sc2ncccc2c1-n1c(C)ccc1C	1.1%
Cc1ccc(S(=O)(=O)CCC(=O)Nc2nnc(CC(C)C)s2)cc1	6.37%
CCS(=O)(=O)N1CCC(n2c(C)nc3cccnc32)CC1	12.3%
Cc1c(C)n(Cc2ccc(Cl)cc2)c2ccc(C(=O)NCCCN3CCOCC3)cc12	-28%
Cc1ccc(N2CCN(c3ccc([N+](=O)[O-])cn3)CC2)c(C)c1	8.06%
COCc1ccc(CN2CCC(Oc3ccc(C(=O)NCc4ccccn4)cc3)CC2)o1	-5.9%
COc1ccc(NC(=O)c2ccc3nc(C(C)C)oc3c2)cc1OC	13.3%
CCOc1ccccc1NC(=O)CN1CCN(S(=O)(=O)c2ccc(Br)cc2)CC1	6.89%

SMILES	activity change, negative = inhibition
COc1ccccc1N1CCN(C(=O)CCS(=O)(=O)c2ccc3c(c2)NC(=O)C(C)S3)CC1 (stereo not given)	5.52%
Cc1nc2c(-c3ccccc3)c(C)nn2c(C)c1CCC(=O)NCCc1ccccc1	-7.07%
CCC(=O)N1CCc2cc(Br)cc(S(=O)(=O)Nc3ccc(C)cc3C)c21	2.58%
COc1ccc(C(=O)NCC(c2ccc(N(C)C)cc2)N2CCc3ccccc32)c(OC)c1 (stereo not given)	-5.15%
S=C(NCCc1ccccc1)NCC1CCCO1 (stereo not given)	5.26%
Cc1ccc(CNC(=O)c2cc(-c3ccccc3C)n(CC3CC(c4cccc([N+](=O)[O-])c4)=NO3)n2)cc1 (stereo not given)	-15.8%
O=C(CSc1ncn[nH]1)Nc1nc(-c2cccc([N+](=O)[O-])c2)cs1	-1.2%
COc1c(Cl)cc(C(=O)N(Cc2ccccc2F)C2CCS(=O)(=O)C2)cc1Cl (stereo not given)	-0.91%
Cc1ccc(Cl)cc1NC(=O)COC(=O)CC(C)(C)C	4.47%
COc1ccc(NS(=O)(=O)c2cccc(C(=O)NCCc3ccc(S(N)(=O)=O)cc3)c2)cc1	-10.4%
Cc1ccccc1CNC(=O)c1cccc(NC(=O)c2nsc3ccccc23)c1	3.86%
CCCCN(CC)CCCNC(=O)Cn1ncc2c([nH]c3ccc(C)cc32)c1=O	3.23%
Cc1ccccc1NC(=O)Cn1c(=O)n(CC2CCC(C(=O)NCCc3ccccc3)CC2)c(=O)c2ccccc21 (stereo not given)	-13.6%
Fc1ccc(Cn2nnnc2C(c2cccs2)N2CCCCCC2)cc1 (stereo not given)	-36.7% (active)
O=S(=O)(NCCCN1CCOCC1)c1ccc(F)c(Cl)c1	-34.6% (active)
Cc1ccc(C)n1-c1nnc(N2CCC(C(=O)NCc3ccccc3Cl)CC2)s1	-0.53%
CCOc1ccc(C(=O)NC(=S)Nc2ccc(NC(=O)C(C)C)cc2)cc1[N+](=O)[O-]	-38.8% (active)
CCOC(=O)c1ccc(NC(=O)CC2C(=O)N(c3cccc(OC)c3)C(=O)N2C2CCCCC2)cc1 (stereo not given)	-8.12%
COc1ccc(CNC(=O)COC(=O)c2ccc(C)c(S(=O)(=O)N3CCOCC3)c2)cc1OC	13.1%
